Source: PubChem (National Center for Advancing Translational Sciences (NCATS))
The list is not random: actives were taken first. Their share in the collection is about 8.1%.
ELG1 repair inh: qHTS screen for small molecules that inhibit ELG1-dependent DNA repair in human embryonic kidney (HEK293T) cells expressing luciferase-tagged ELG1 | Potency, µM (doses to about 46.1 µM), for inactives: at the highest dose activity change, negative = inhibition, usual class: inhibitors | actives 2.3% (n = 330,000) | HEK293T ELG1-luciferase reporter, luminescence, 16 h; DNA damage induced by 5-fluorouridine; further: on the % scale 0 is the no-effect control and ±100 the full control effect; nearly all actives have a fitted effect of over 55% in size
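Luminescence from the luciferase reporter, measured 30 min after ONE-Glo reagent at room temperature, was the read-out. Beforehand, 2,000 cells per well were exposed for 16 hr at 37 °C to 5-fluorouridine together with compound or vehicle.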
KB-3-1 tox: qHTS assay for MDR1-selective chemotherapeutics: Primary screen using the parental adenocarcinoma cell KB-3-1. KB-3-1 viability, CellTiter-Glo ATP luminescence, 72 h. Potency, µM (titrated, usually from 46.1 µM), usual class: cytotoxic. actives 1.4% (n = 400,000). AID 1347075, 2019; further: on the % scale 0 is the no-effect control and ±100 the full control effect; nearly all actives have a fitted effect of over 60% in size
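Multi-concentration cytotoxicity screen in KB-3-1 cells grown in DMEM lacking phenol red with 10% FBS. After 72 h at 37 °C with compound, ATP-dependent luminescence was recorded.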
MCF10A rereplic: A quantitative high throughput screen for small molecules that induce DNA re-replication in MCF 10a normal breast cells. MCF 10A DNA re-replication, Hoechst nuclear intensity, 48 h. Potency, µM (highest dose often 46.1 µM), for the others: top-dose activity, positive = re-replication, most hits filed as activators. actives 2.9% (n = 350,000). AID 624296, 2012; further: % of control where 0% means no effect; nearly all actives have a fitted effect of over 50% in size
KB-V1 MDR tox: qHTS assay for MDR1-selective chemotherapeutics: Primary screen using the drug-selected MDR subline cells KB-V1 | actives 3.4% (n = 400,000) | KB-V1 MDR cells viability, CellTiter-Glo, 72 h | AID 1347076, 2019 | Potency, µM (doses to about 46.1 µM), actives largely listed as cytotoxic; further: on the % scale 0 is the no-effect control and ±100 the full control effect; nearly all actives have a fitted effect of over 60% in size
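Cells of the MDR subline KB-V1 are plated, dosed with compound at multiple concentrations, and incubated 72 h at 37 degrees C; CellTiter-Glo is then added and luminescence read after 10 min.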
SW480 rereplic: A quantitative high throughput screen for small molecules that induce DNA re-replication in SW480 colon adenocarcinoma cells; SW480 DNA re-replication, Hoechst DNA content imaging, 48 h; Potency, µM (top dose mostly 46.1 µM), for inactives: top-dose re-replication activation, usual class: activators; actives 1.8% (n = 340,000); AID 624297, 2012; further: % of control where 0% means no effect; nearly all actives have a fitted effect of over 55% in size
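Image-based DNA-content assay: after two days of treatment, nuclei were labelled with the DNA dye Hoechst and imaged, and hits were compounds raising the count of nuclei showing high fluorescence intensity.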
* = called active by the depositor; i = inactive; ? = inconclusive; · = no result shown; ! = not active in a repeat; [ ] = remark or other dose. The call rests on the fitted dose curve; in most records, active means well fitted curve in the direction sought with a large enough effect; inconclusive means small, poorly fitted or top-dose-only effect, or another doubt; inactive means no such curve, though single readings can be large; an effect the other way counts as inactive or inconclusive. Potency means the concentration at half of the fitted maximal effect.

SMILES	ELG1 repair inh	KB-3-1 tox	MCF10A rereplic	KB-V1 MDR tox	SW480 rereplic
COc1ccc(-c2c(-c3cc(OC)c(OC)c(OC)c3)noc2C)cn1	26%	1.6µM*	1.6µM*	1.6µM*!	7.3µM*
c1ccc(-c2cc(-c3nnc4n3N=C(c3ccc5ccccc5c3)CS4)[nH]n2)cc1	?	i	4.1µM*	7.3µM*	?
CCN=c1scc(-c2ccco2)n1/N=C/c1ccc(O)cc1	?	i	23µM*	i	3%
O=c1[nH]c(O)c(/C=C2\C=Nc3ccccc32)[nH]1	?	i	-10%	i	-10%
COc1ccc(NC(=O)C2CCC(CNS(=O)(=O)c3ccc4c(c3)C(C)(C)C(=O)N4C)CC2)cc1 (centres undefined)	·	i	·	i	·
CC(C)Oc1cc2ccccc2cc1CNC[C@H]1O[C@@H](n2cnc3c(N)ncnc32)[C@H](O)[C@@H]1O	1%	i	2%	i	2%
CCOC(=O)c1c(NC(=O)c2ccc(OC)c(OC)c2)sc2c1CCCCC2	·	i	·	i	·
COc1ccc([C@@H]2C[C@@H](c3ccccc3)Oc3cc(OC)c(OC)c(OC)c32)cc1	-6%	i	1.2µM*	?	-4%
COC(=O)c1[nH]c2ccccc2c1NC(=O)CN1CCCCCC1	?	i	-3%	i	-2%
CCN(C(=O)CSc1nc(-c2ccccc2)no1)c1ccccc1	·	i	·	i	·
C=CCOCCN(C)C1=NS(=O)(=O)c2cc([N+](=O)[O-])ccc21	?	?	?	i	9.2µM*
Cc1ccc(Nc2nc3ccccc3nc2Nc2c(C)n(C)n(-c3ccccc3)c2=O)cc1	-16%	i	1.8µM*	?	-4%
Cc1cc2ccccc2n1CCNC(=O)c1cccc(Br)c1	·	i	·	i	·
CC(OC(=O)c1cc2sccc2n1C)C(=O)NCCc1ccccc1 (centres undefined)	?	i	?	13µM*	?
CC(=O)c1ccc(NC(=O)N2CCN(c3cccc(Cl)c3)CC2)cc1	?	i	?	23µM*	-1%
CC1(C(=O)NS(=O)(=O)Cc2ccccc2)CCN1C(=O)Cc1ccc(-c2ccccc2)cc1 (centres undefined)	·	i	·	i	·
COc1ccc(CN2CCCC(N3CCN(c4cccc(Cl)c4)CC3)C2)cc1OC (centres undefined)	-13%	i	-1%	i	-5%
O=C(Nc1ccccc1)N1CCN(c2cccc(C(F)(F)F)c2)CC1	?	i	-8%	?	-7%
COC(=O)C1=CN(c2cc(C)cc(C)c2)C=C(C(=O)OC)C1c1cccc(F)c1	11%	i	3.7µM*	?	?
COc1ccc2cc(/C(C)=N/NC(=S)Nc3cc(S(=O)(=O)N4CCOCC4)ccc3N3CCOCC3)ccc2c1	4.6µM*	·	·	·	·
O=C(NCc1cccc(C(F)(F)F)c1)C1CCCN(c2ncccn2)C1 (centres undefined)	-26%	i	-7%	i	1%
C/C(=N/O)c1ccccn1	-5%	i	-4%	i	20%
CN(CC(=O)N1CCOCC1)C(=O)CSc1nc2ccccc2s1	7%	i	-9%	i	-3%
COc1ccc(C(=O)N[C@H](C(=O)N2CCN(c3ccccc3F)CC2)C(C)C)cc1	-2%	i	12%	i	-2%
O=C(Nc1cccn(Cc2ccccc2)c1=O)NC1CCCCC1	-5%	i	9%	4.1µM*	5%
SMILES	ELG1 repair inh	KB-3-1 tox	MCF10A rereplic	KB-V1 MDR tox	SW480 rereplic
Cn1c(-c2sc3ccccc3c2Cl)n[nH]c1=S	4%	21µM*	0%	16µM*	-3%
CC12CCC(C(=O)NNC(=O)c3ccccc3)(OC1=O)C2(C)C (centres undefined)	2%	i	?	i	-15%
Cc1ccc(-c2csc(NC(=S)NC(=O)c3ccco3)n2)cc1	7%	i	-7%	i	-7%
O=C(NCC1CCCO1)C1CCN(C2CCN(CCCC3CCCC3)CC2)CC1 (centres undefined)	8%	i	16µM*	i	?
Clc1cccc(-c2ccc(CNCCSc3nnnn3-c3ccccc3)o2)c1	·	i	·	i	·
COc1ccc(CCNC(=O)CCCCCN2C(=O)c3ccccc3C2=O)cc1OC	-2%	i	1%	i	1%
CC(=O)Nc1ccc(OC(F)(F)Cl)cc1	-2%	i	1%	?	2%
CCOc1ccc2[nH]cc(C(=O)NCc3ccc(F)cc3)c(=O)c2c1	?	i	?	i	?
Cc1ccc(-n2[nH]c(C)c(C=Nc3ccc4[nH]c(=O)[nH]c4c3)c2=O)cc1C	27%	?	?	?	?
CC(C)C[C@H](NC(=O)c1[nH]cnc1C(=O)Nc1ccc(Cl)cc1)C(=O)OC(C)(C)C	?	?	2%	?	?
CCCc1nnc(NC(=O)c2cc(=O)c3cc(C)c(C)cc3o2)s1	·	i	·	i	·
O=C(Cn1cc(C(F)(F)F)ccc1=O)N/N=C/c1ccccc1O	18µM*	i	0%	i	5.8µM*
COc1cc(S(=O)(=O)N2CCOCC2)cc(C(=O)c2nccn2C)c1OC	0%	i	?	i	2%
CCCC(=O)N1N=C(c2ccccc2)CC1c1cn(C)c2ccccc12 (centres undefined)	?	i	23µM*	?	?
CC(C)(C)N(NC(=O)c1ccccc1)C(=O)c1ccc(C(=O)N(NC(=O)c2ccccc2)C(C)(C)C)cc1	11%	i	0%	i	-80%
CC(C)COc1ccc(CNC(=S)NCc2ccccc2)cc1	-2%	i	?	?	?
O=C(c1cc([N+](=O)[O-])ccc1N1CCCCC1)N1CCc2ccccc21	?	5.8µM*	3.7µM*	5.8µM*	6.5µM*
COc1ccc(C(=O)c2sc3nc(C)cc(-c4cccs4)c3c2N)cc1	?	i	?	i	21µM*
O=C(Nc1ccncc1)c1cccc2ccccc12	?	i	-4%	?	18µM*
Cc1nn(Cc2ccc(Cl)cc2)c(C)c1NC(=O)c1cc(-c2ccco2)on1	?	i	23µM*	i	4%
CCCn1nc(NC(=O)c2ccco2)c2cc3cc(C)ccc3nc21	?	i	0%	i	18µM*
Cc1cccc(/C=C/C(=O)c2cc(Br)ccc(=O)c2O)c1	?	?	10µM*	?	?
